From PubChem
HT1080 IDH1KD tx – toxicity to HT-1080 IDH1 knockdown cells (counter line) | Potency, µM (top dose mostly 46.1 µM), most hits filed as cytotoxic | HT-1080 IDH1 knockdown viability, ATP luminescence, 48 h | hit rate 2% among 360,000 | AID 686971
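Assay cells: HT-1080 with IDH1 knockdown, 750 per well, RPMI/5% FBS. Exposure: 48 h at 37 °C following 2 h pre-incubation. Read: CellTiter-Glo luminescence; fitted concentration-response, curve class assigned.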
TDP1 cell CPT – DT40-hTDP1 cell growth loss with CPT. Potency, µM (highest dose often 46.2 µM), actives largely listed as inhibitors. chicken DT40 Tdp1-/-;hTDP1 cells + 20 nM CPT, ATP luminescence, 48 h. hit rate 12% among 420,000; also: nearly all actives have a fitted effect of over 55% in size
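Chicken DT40 Tdp1-/- cells stably complemented with human TDP1 were seeded at 400 cells/well in medium containing 20 nM camptothecin, exposed to pin-transferred compounds, and grown at 37 °C for at least 48 hr. Viability was read as ATP luminescence.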
IL-1B inflam inh – inhibitors of inflammasome signaling (IL-1 beta secretion); THP-1 LPS/ATP IL-1B secretion, AlphaLISA, 16 h; active compounds read low; activity change, % at 57.5 µM; hit rate 4.7% among 360,000; AID 743279; in the data active = activity change below about -50%; inconclusive = mostly about -30% to -49%
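THP-1 cells pretreated 1 hr with compounds (up to 57.5 uM final), then stimulated with LPS (250 ng/mL final) plus ATP (1.25 mM final); secreted IL-1B measured by AlphaLISA after 16 hr, decreased signal indicating inhibition.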
HT1080NT lethal – kills 2HG-producing HT-1080-NT fibrosarcoma cells; HT-1080-NT fibrosarcoma viability, CellTiter-Glo ATP luminescence, 48 h; AID 686970; hit rate 1.6% among 360,000; Potency, µM (highest dose often 46.1 µM), hits mostly cytotoxic;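 also: NT is the 2HG producing partner of a matched IDH1 knockdown line; nearly all actives have a fitted effect of over 55% in size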
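750 cells/well, RPMI + 5% FBS; 2 h settle, compound pin-transfer, 48 h at 37 degrees C. CellTiter-Glo 10 min RT, luminescence. Normalized to DMSO and media-only wells.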
DT40 TDP1 no CPT – qHTS for Inhibitors of human tyrosyl-DNA phosphodiesterase 1 (TDP1): qHTS in cells in absence of CPT | Potency, µM (doses to about 46.2 µM), usual class: inhibitors | DT40 Tdp1-/- hTDP1 cells, no CPT, ATP luminescence, 48 h | hit rate 15% among 420,000 | AID 686978, 2013; also: nearly all actives have a fitted effect of over 55% in size
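Camptothecin absent (DMSO only). Human TDP1-complemented DT40 knockout cells, 400 cells/well, 37 °C for minimum 48 hr; ATP measured via CellTiter-Glo, 30 min dark incubation, luminescence.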
12-LOX inh – blocks human arachidonate 12S-lipoxygenase. P18054. purified 12hLO, xylenol orange hydroperoxide absorbance. Potency, µM (top dose mostly 108 µM), hits mostly inhibitors. hit rate 1.1% among 580,000
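Purified human 12hLO (150 nM final) in 25 mM Hepes, 0.01% Triton X-100, pH 7.0 was preincubated 15 min at room temperature with compound. Then 40 uM arachidonic acid was added, 30 min. Hydroperoxide was read by Fe-XO absorbance ratio 573/405 nm.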
Large screens that a line does not name were inactive. The entries come from a sample that favours hits as a whole. Unless noted, calls follow the shape of the dose curve; as a rule, active = well fitted curve in the direction sought with a large enough effect; inconclusive = small, poorly fitted or top-dose-only effect, or another doubt; inactive = no such curve, though single readings can be large; an effect the other way counts as inactive or inconclusive.

CC(C)Cn1c(=O)c2ccccc2n2c(CCC(=O)N3CCN(c4ccccc4F)CC3)nnc12	TDP1 cell CPT 23µM, DT40 TDP1 no CPT 23µM (no result: HT1080 IDH1KD tx, IL-1B inflam inh, HT1080NT lethal)
O=C(C1=C(O)C(=O)N(CC2CCCO2)C1c1ccccc1F)c1ccco1 (stereo not drawn)	IL-1B inflam inh -94, 12-LOX inh inconclusive
COCCn1c(C)cc(C(=O)COC(=O)c2ccc(S(=O)(=O)N(C)C)cc2)c1C	12-LOX inh inconclusive
O=C(NC1CCCCC1)OC1CC2CC1[C@H]1CCCCN1C2=O (stereo partly drawn)	none
Cc1nc2c(c(-c3ccc(Cl)cc3)n1)CCN(C(=O)Cc1ccccn1)CC2	none (no result: HT1080 IDH1KD tx, TDP1 cell CPT, IL-1B inflam inh, HT1080NT lethal, DT40 TDP1 no CPT)
CCN(C(=O)c1nn(-c2ccc(C)cc2)c(=O)c2c1c1ccccc1n2C)c1ccc(F)cc1	TDP1 cell CPT inconclusive, DT40 TDP1 no CPT 13µM (no result: HT1080 IDH1KD tx, IL-1B inflam inh, HT1080NT lethal)
Cc1ccc(C=Nc2ccc(N(C)C)cc2)o1	HT1080 IDH1KD tx inconclusive, TDP1 cell CPT 5.2µM, DT40 TDP1 no CPT 2.1µM
CCOc1ccc2nc(NC(=O)C3(C)CC3(Br)Br)sc2c1 (stereo not drawn)	TDP1 cell CPT 16µM, DT40 TDP1 no CPT 23µM
CCN(CC)S(=O)(=O)c1cccc(C(=O)NCC2COc3ccccc3O2)c1 (stereo not drawn)	none (no result: HT1080 IDH1KD tx, TDP1 cell CPT, IL-1B inflam inh, HT1080NT lethal, DT40 TDP1 no CPT)
CCCN1CCC2(CC1)NC(C(=O)O)Cc1c2[nH]c2ccccc12 (stereo not drawn)	none (no result: 12-LOX inh)
COCCCNC(=O)C1CCN(C(=O)c2cc3sccc3n2Cc2ccc(F)cc2)CC1	TDP1 cell CPT inconclusive, DT40 TDP1 no CPT inconclusive
O=C(/C=C/c1ccccc1)N1CCN(CCN2C(=O)c3cccc4cccc(c34)C2=O)CC1	TDP1 cell CPT 7.3µM, DT40 TDP1 no CPT 7.3µM
COc1ccc(NC(=O)COc2ccc(N(C)S(=O)(=O)c3ccc(Cl)cc3)cc2)cc1	IL-1B inflam inh -52, DT40 TDP1 no CPT inconclusive
COc1cc(SC)ccc1C(=O)Nc1ccncc1	TDP1 cell CPT 16µM, IL-1B inflam inh inconclusive, DT40 TDP1 no CPT 13µM
CCc1ccc(C(=O)c2cn(CC(=O)Nc3ccc(Cl)cc3)c3cc4c(cc3c2=O)OCO4)cc1	TDP1 cell CPT 15µM, DT40 TDP1 no CPT 16µM (no result: HT1080 IDH1KD tx, IL-1B inflam inh, HT1080NT lethal)
CCOc1ccc(-n2cc(C(=O)NC(C)C)c3cc(OC)c(OC)cc3c2=O)cc1	TDP1 cell CPT inconclusive, DT40 TDP1 no CPT 26µM
COc1ccc2c(Cn3cnc4cc([N+](=O)[O-])ccc4c3=O)cc(=O)oc2c1	HT1080 IDH1KD tx 2.6µM, TDP1 cell CPT 5.2µM, HT1080NT lethal 3.7µM, DT40 TDP1 no CPT 6.5µM (no result: 12-LOX inh)
Cn1nnnc1C1CCCN(C(=O)Nc2ccccc2)C1 (stereo not drawn)	none (no result: HT1080 IDH1KD tx, TDP1 cell CPT, IL-1B inflam inh, HT1080NT lethal, DT40 TDP1 no CPT)
O=S1(=O)CC(N2CCCCC2)CN1Cc1cn(Cc2ccc(Cl)cc2)nn1 (stereo not drawn)	none
CCc1ccc(CNC(=O)CSc2cc(=O)n(CC)c3ccccc23)cc1	TDP1 cell CPT 21µM, DT40 TDP1 no CPT 8.2µM (no result: HT1080 IDH1KD tx, IL-1B inflam inh, HT1080NT lethal)
Cc1ccc(OCCn2cnc3cc([N+](=O)[O-])ccc3c2=O)cc1	TDP1 cell CPT inconclusive, DT40 TDP1 no CPT inconclusive
Nc1nc(SCc2ccc([N+](=O)[O-])cc2)nc2nc3c(cc12)CCCC3	none
COc1cc(NC(=O)COc2cccc(C)c2C)ccc1NC(=O)c1ccco1	DT40 TDP1 no CPT inconclusive
CC(C)c1onc(C(=O)Nc2cccnc2Cl)c1[N+](=O)[O-]	TDP1 cell CPT 23µM, DT40 TDP1 no CPT inconclusive
COc1ccccc1C1CN(CCNC(=O)c2ccccc2Cl)Cc2ccccc2O1 (stereo not drawn)	none (no result: HT1080 IDH1KD tx, IL-1B inflam inh, HT1080NT lethal)
